These results are taken from the supplement of paper PMC7411054.

Each structure is given as a SMILES string. Counter-ions that a name gives are not always drawn. Where only a bound is given, the exact number is not on record here.

Holding throughout (settings): treatment time: 24 h
Assay [1] concerns A549-ACTB-RAB5A. The experiment in a line: lowest phenotypically active concentration; higher = less potent. In a few lines: (§1)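 Each of fifteen gene-edited A549, HepG2 and WPMY1 reporter lines, marked with BFP for segmentation and GFP and RFP/FusionRed, was treated in four wells at 0.3, 1, 3 or 9 µM for 24 h prior to live imaging. Normalisation of per-well live-cell features used solvent control wells. Deviation needed ≥3 of 4 wells beyond the 95th percentile of control Euclidean distances, and reproducibility needed a median replicate Pearson correlation above the 95th percentile of non-replicates. Both were required for phenotypic activity.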

Assay [2] has as its system A549-CANX-COX4. Described as above. In a few lines: as §1
Assay [3] deals with A549-GM130-SQSTM1. Described as above. In a few lines: as §1
In assay [4] the test system is HepG2-TP53BP1-CLTA. Described as above. Summed up: as §1
The test system of assay [5] is HepG2-TUBA1B-RELA. The description is as above. In a few lines: as §1
Assay [6] deals with A549-ACTB-RAB5A. Briefly: phenotypically active (imaging signature differs from DMSO and reproducible) at any of 0.3-9 uM (binary (1 = active, 0 = inactive)); higher = active. In a few lines: as §1
Assay [7] concerns A549-CANX-COX4. The description is as above. Summed up:
as §1

Assay [8] has as its system A549-GM130-SQSTM1. Described as above. Summed up:
as §1

The next assay relates to A549-TP53BP1-CLTA. Described as above. In a few lines:
as §1

The test system of another assay is A549-TUBA1B-RELA. Described as above. Summed up:
as §1

Another assay has as its system HepG2-ACTB-RAB5A. The description is as above. Summed up:
as §1

For another assay, the system named is HepG2-CANX-COX4. The description is as above. Summed up:
as §1

A further assay concerns HepG2-GM130-SQSTM1. Described as above. In a few lines:
as §1

In assay [9] the test system is HepG2-TP53BP1-CLTA. The description is as above. Summed up: as §1
In assay [10] the test system is HepG2-TUBA1B-RELA. The description is as above. Summed up:
as §1

For the next assay, the system named is WPMY1-ACTB-RAB5A. The description is as above. In a few lines:
as §1

A further assay has as its system WPMY1-CANX-COX4. Described as above. In a few lines:
as §1

A further assay relates to WPMY1-GM130-SQSTM1. The description is as above. Summed up:
as §1

Another assay deals with WPMY1-TP53BP1-CLTA. Described as above. Summed up: as §1
Another assay deals with WPMY1-TUBA1B-RELA. The assay is described as above. In a few lines: as §1

In the case of `Cc1c(CN2CCN(C(=O)[C@H](C)O)CC2)sc2c(N3CCOCC3)nc(-c3cnc(N)nc3)nc12`, the “lowest phenotypically active concentration” value was ≤ 0.3 µM with A549-ACTB-RAB5A [1]; ≤ 0.3 µM in the assay on A549-CANX-COX4 [2]; ≤ 0.3 µM in the assay on A549-GM130-SQSTM1 [3]; 1 µM with HepG2-TP53BP1-CLTA [4]; ≤ 0.3 µM in the assay on HepG2-TUBA1B-RELA [5]. In addition, the phenotypically active in the assay with A549-ACTB-RAB5A [6], in the assay on A549-CANX-COX4 [7], in the assay on A549-GM130-SQSTM1 [8], with A549-TP53BP1-CLTA, in the assay on A549-TUBA1B-RELA and with HepG2-ACTB-RAB5A was 1 (active) each time. Further, the phenotypically active in the assay with HepG2-CANX-COX4, with HepG2-GM130-SQSTM1, in the assay with HepG2-TP53BP1-CLTA [9], with HepG2-TUBA1B-RELA [10], with WPMY1-ACTB-RAB5A and in the assay with WPMY1-CANX-COX4 was 1 (active) in each case. Further, the phenotypically active with WPMY1-GM130-SQSTM1, in the assay on WPMY1-TP53BP1-CLTA and with WPMY1-TUBA1B-RELA was 1 (active) throughout.

Consider `CC[C@]1(O)C[C@@H]2CN(CCc3c([nH]c4ccccc34)[C@@](C(=O)OC)(c3cc4c(cc3OC)N(C=O)[C@H]3[C@@](O)(C(=O)OC)[C@H](OC(C)=O)[C@]5(CC)C=CCN6CC[C@]43[C@@H]65)C2)C1` [vincristine], for which the “lowest phenotypically active concentration” value in the assay on A549-ACTB-RAB5A [1], with A549-CANX-COX4 [2], in the assay on A549-GM130-SQSTM1 [3], in the assay with HepG2-TP53BP1-CLTA [4] and in the assay with HepG2-TUBA1B-RELA [5] was ≤ 0.3 µM each time. The phenotypically active in the assay on A549-ACTB-RAB5A [6], in the assay with A549-CANX-COX4 [7], in the assay with A549-GM130-SQSTM1 [8], in the assay on A549-TP53BP1-CLTA, in the assay on A549-TUBA1B-RELA and in the assay on HepG2-ACTB-RAB5A was 1 (active) throughout. For the same compound, the phenotypically active with HepG2-CANX-COX4, in the assay with HepG2-GM130-SQSTM1, with HepG2-TP53BP1-CLTA [9], in the assay on HepG2-TUBA1B-RELA [10], with WPMY1-ACTB-RAB5A and in the assay on WPMY1-CANX-COX4 was 1 (active) throughout. Besides, the phenotypically active in the assay with WPMY1-GM130-SQSTM1, in the assay with WPMY1-TP53BP1-CLTA and in the assay with WPMY1-TUBA1B-RELA was 1 (active) in each case.

On to `CN1CC[C@H](c2c(O)cc(O)c3c(=O)cc(-c4ccccc4Cl)oc23)[C@H](O)C1` [Flavopiridol hydrochloride], for which the “lowest phenotypically active concentration” value in the assay on A549-ACTB-RAB5A [1], in the assay on A549-CANX-COX4 [2], in the assay on A549-GM130-SQSTM1 [3], in the assay on HepG2-TP53BP1-CLTA [4] and with HepG2-TUBA1B-RELA [5] was ≤ 0.3 µM in each case. Also, the phenotypically active with A549-ACTB-RAB5A [6], with A549-CANX-COX4 [7], with A549-GM130-SQSTM1 [8], with A549-TP53BP1-CLTA, in the assay on A549-TUBA1B-RELA and in the assay on HepG2-ACTB-RAB5A was 1 (active) in each case. The phenotypically active with HepG2-CANX-COX4, in the assay with HepG2-GM130-SQSTM1, in the assay with HepG2-TP53BP1-CLTA [9], with HepG2-TUBA1B-RELA [10], with WPMY1-ACTB-RAB5A and in the assay with WPMY1-CANX-COX4 was 1 (active) each time. The phenotypically active in the assay on WPMY1-GM130-SQSTM1, in the assay with WPMY1-TP53BP1-CLTA and in the assay with WPMY1-TUBA1B-RELA was 1 (active) each time.

Regarding `CO[C@@H]1[C@H](N(C)C(=O)c2ccccc2)C[C@H]2O[C@]1(C)n1c3ccccc3c3c4c(c5c6ccccc6n2c5c31)C(=O)NC4`, the “lowest phenotypically active concentration” value in the assay on A549-ACTB-RAB5A [1], in the assay on A549-CANX-COX4 [2], in the assay on A549-GM130-SQSTM1 [3], in the assay on HepG2-TP53BP1-CLTA [4] and with HepG2-TUBA1B-RELA [5] was ≤ 0.3 µM throughout. Also, the phenotypically active with A549-ACTB-RAB5A [6], in the assay with A549-CANX-COX4 [7], in the assay with A549-GM130-SQSTM1 [8], in the assay on A549-TP53BP1-CLTA, in the assay with A549-TUBA1B-RELA and in the assay with HepG2-ACTB-RAB5A was 1 (active) in each case. Further, the phenotypically active in the assay on HepG2-CANX-COX4, with HepG2-GM130-SQSTM1, in the assay on HepG2-TP53BP1-CLTA [9], with HepG2-TUBA1B-RELA [10], in the assay on WPMY1-ACTB-RAB5A and in the assay with WPMY1-CANX-COX4 was 1 (active) throughout. Further, the phenotypically active in the assay on WPMY1-GM130-SQSTM1, in the assay with WPMY1-TP53BP1-CLTA and with WPMY1-TUBA1B-RELA was 1 (active) throughout.

For the compound `CC1(C)CC(=O)C2=C(C1)NC(=S)NC2c1cccc(O)c1` (stereo not given) [Dimethylenastron], the “lowest phenotypically active concentration” value in the assay on A549-ACTB-RAB5A [1] worked out at 1 µM; with A549-CANX-COX4 [2] it was 3 µM; in the assay on A549-GM130-SQSTM1 [3] it was 1 µM; with HepG2-TP53BP1-CLTA [4], 1 µM; in the assay with HepG2-TUBA1B-RELA [5] it was 1 µM. Further, the phenotypically active in the assay with A549-ACTB-RAB5A [6], in the assay with A549-CANX-COX4 [7], in the assay on A549-GM130-SQSTM1 [8], in the assay with A549-TP53BP1-CLTA, in the assay with A549-TUBA1B-RELA and in the assay on HepG2-ACTB-RAB5A was 1 (active) throughout. For the same compound, the phenotypically active in the assay with HepG2-CANX-COX4, in the assay with HepG2-GM130-SQSTM1, in the assay with HepG2-TP53BP1-CLTA [9], with HepG2-TUBA1B-RELA [10], in the assay with WPMY1-ACTB-RAB5A and with WPMY1-CANX-COX4 was 1 (active) in each case. Moreover, the phenotypically active with WPMY1-GM130-SQSTM1, in the assay on WPMY1-TP53BP1-CLTA and in the assay on WPMY1-TUBA1B-RELA was 1 (active) each time.
